Test results: PubChem BioAssay AID493208 (National Center for Advancing Translational Sciences (NCATS), 2011)
Among all 44,000 compounds or so, about 340 (0.77%) were called active. Inconclusive results (about 5%) are left out. This is one part of a sample in which actives are shown more often than they occur. Unmarked numbers belong to inactive results. The call rests on the fitted dose curve; in most records, active means well fitted inhibition curve with a large enough effect; inconclusive means small, poorly fitted or top-dose-only effect; inactive means flat fitted curve, though single readings scatter.

Assay: Acumen qHTS Assay for Inhibitors of the mTORC1 Signaling Pathway in MEF (Tsc2-/-, p53-/-) Cells: Sytravon; further: nearly all actives have a fitted effect of over 50% in size;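 on activity change, negative = inhibition: plate controls were DMSO for no effect and rapamycin for full effect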
Details: phospho-rpS6 immunofluorescence/PI, 24 h; series mostly up to 38.3 µM; activity change, negative = inhibition: at the top concentration
Description: NIH Molecular Libraries Probe Production Centers Network [MLPCN] NIH Chemical Genomics Center [NCGC] MLPCN Grant: NS059428-01 Assay Submitter (PI): Blenis, John; Hoffman, Greg; Harvard University NCGC Assay Overview: The mammalian target of rapamycin (mTOR) is an intracellular serine/threonine kinase Aberrant regulation of mTOR signaling plays a causative role in a number of human diseases, including cancer, benign tumors such as lymphangioleiomyomatosis (LAM) and Tuberous Sclerosis Complex (TSC), and metabolic diseases such as diabetes and obesity. This project aims to identify inhibitors of ribosomal protein S6 (rpS6) phosphorylation. The phosphorylation of rpS6 is a key event downstream of mTOR activation. The assay uses a phospho-specific antibody of phospho-rpS6 to detect inhibitors of mTOR activation. Mutations in the Tsc1 and Tsc2 genes are the underlying genetic lesions responsible for TSC, causing constitutive activation of the mTORC1 pathway and leading to profound effects on cell metabolism. Aberrant metabolism in cancer has recently received significant attention as a target to develop therapeutic agents in the treatment of cancer.1 As Tsc2-/- cells have lost the ability to respond to energy and growth factor deprivation, these cells are unable to properly down regulate cellular biosynthetic processes in response to metabolic stress, and are thus extremely sensitive to glucose deprivation-induced death.2 A central goal of this project is to explore the unique cell survival and metabolic properties of cells with Tsc1 or Tsc2 by screening for compounds that selectively target the Tsc2-/- MEFs by screening both Tsc2-/- and WT MEF cell lines. We hope to better understand these aspects of TSC physiology in order to exploit them for therapeutic benefit.
NCGC Acumen Assay Protocol Summary: For quantitative high throughput analysis of mTORC1 signaling, we developed a cell-based assay for immuno-fluorescence based detection of rpS6 phosphorylation on the Acumen Explorer that will be used a platform for the primary small molecule screen. Mouse embryonic fibroblasts (MEFs) are cultured in 1536-well plates using DMEM + 10% FBS. Twenty-four hrs after plating, test compounds (solubilized in DMSO) are delivered and incubated with the cells for 24 hrs at 37 degree Celsius. Following the incubation, media with compound is aspirated and the cells are fixed in 4% paraformaldehyde (PFA) containing PBS + 0.2% TX-100. Next, PFA is aspirated, cells are washed two times with PBS plus 0.2% TX-100 and the cells are blocked for 1 hr at room temperature (blocking buffer: LiCOR Blocking Buffer plus 0.2% TX-100). […] Cells are washed two times with PBS plus 0.2% TX-100, and stained with 10 uM propidium iodide (PI) for 20-25 minutes for cell number measurement (1:500 dilution of Hoescht staining is also added for IN Cell imaging). The plates are scanned on the Acumen Explorer laser scanning instrument (TTP Labtech) using the 488nm laser for simultaneous excitation of the Alexa-488 and PI. […] The normalized phospho-S6 staining is calculated as the ratio of the integrated Alexa 488 intensity divided by the integrated PI intensity for the single concentration rapamycin control (7.5 nM) and DMSO columns. […] Inhibition of the pathway is defined based on the normalized phospho-S6 intensity in rapamycin treated cells. Active cells are defined as those with a normalized phospho-S6 staining above this threshold, and each treatment is reported as the % positive cells in the well, where thresholds are defined by selecting wells with the highest and lowest signal and differentiating between the % non-active and % active populations. In addition to the pathway specific phospho-S6 endpoint, the number of PI stained cells from the Acumen is recorded as a measure of cell viability. The primary screen was performed with a MEF cell line in a defined genetic background, Tsc2-/-, p53-/- cell line stably transfected with an empty vector control (Tsc2-/- MEF).
Potency means the concentration at half of the fitted maximal effect.

Point of comparison: CC1CCCCN1CCCNC(=O)Cn1ncc2c([nH]c3ccccc32)c1=O (stereo not drawn), “activity change, negative = inhibition” value -1.23%. Against it:
- CSc1oc(-c2cccs2)nc1S(=O)(=O)c1ccc(Br)cc1 — higher, 2.88%
- Cc1ccc(CSc2oc(-c3cccs3)nc2S(=O)(=O)c2ccc(C)cc2)cc1 — higher, 0%
- Cc1ccc(CNC(=O)CSc2c3c(nc4cc(Cl)ccc24)CCCC3)cc1 — lower, -6.2%
- COc1cccc(CNC(=O)CSc2c3c(nc4cc(Cl)ccc24)CCCC3)c1 — higher, 3.18%
- CN(C)CCN(Cc1ccccc1)S(=O)(=O)c1csc(C(N)=O)c1 — higher, 3.82%
- CC(C)C12CN3CC(C(C)C)(CN(C1)C3c1ccc(OCc3ccccc3)cc1)C2=O (stereo not drawn) — lower, -2.1%
- N#C/C(=C\c1ccccc1F)c1nc2ccccc2c(=O)[nH]1 — higher, 7.42%
- COC(=O)c1cnn(-c2ccc(C(=O)Nc3ccc(OC(F)(F)F)cc3)cc2)c1N — lower, -1.33%
- Cc1ccc(Cn2c(=O)n(-c3ccc(C)cc3)c(=O)c3c2c2cc(C)ccc2n3C)cc1 — lower, -1.48%
- CCSc1ncc(Cl)c(C(=O)Nc2cc(C)ccc2C)n1 — higher, 5.83%
- CCOC(=O)c1ccc(NC(=O)c2nc(SCc3ccc(F)cc3)ncc2Cl)cc1 — lower, -6.5%
- CCC(C)NC(=O)Cn1c(=O)n(-c2ccc(Cl)cc2)c(=O)c2c3c(sc21)CCCC3 (stereo not drawn) — higher, 7.38%
- COc1ccccc1-c1noc(CSc2nnc(-c3ccccc3)n2-c2ccc(C)c(C)c2)n1 — lower, -10.2%
- CCOc1ccc(CNC(=O)c2ccc(CS(=O)c3ccccc3)o2)cc1 (stereo not drawn) — higher, 3.66%
- CCCCC(CC)CNC(=O)C1CCN(S(=O)(=O)c2cccc3nsnc23)CC1 (stereo not drawn) — higher, 2.77%
- CC(=O)c1cccc(NC(=O)CSc2nc3c(c(=O)[nH]2)CCC3)c1 — higher, 2.41%
- Cc1ccc(Cn2c(C)c3cnn(CC(=O)NCc4ccccc4)c(=O)c3c2C)cc1 — lower, -12.7%
- Clc1ccc(CSc2nncn3c2cc2occc23)cc1 — higher, 0.254%
- COc1cc(OC)cc(-c2nc3nc(C)c(CCC(=O)Nc4ccccc4)c(C)n3n2)c1 — higher, 2.09%
- CCOc1cccc(CC(=O)N2CCc3c([nH]c4ccccc34)C2c2ccc(OC)cc2)c1OCC (stereo not drawn) — higher, 9.34%
- CCN(C(=O)CSc1nnc(C)n2c1cc1occc12)c1ccccc1 — lower, -2.15%
- Cc1ccc(-c2nc(SCc3ccc(Br)cc3)n3[nH]c(=O)cc3n2)cc1 — lower, -2.33%
- O=c1cc(-c2ccccc2)n2c(SCc3ccccc3)nnc2[nH]1 — higher, 0.0486%
- CCCCSc1ncnc2c1sc1nc(N3CCOCC3)c3c(c12)CCCC3 — higher, 6.37%
- COc1ccc(N2C(=O)CSC23C(=O)N(Cc2cccc(F)c2)c2ccccc23)cc1Cl (stereo not drawn) — lower, -3.26%
- COc1cc(C(=O)Nc2ccc(OCc3cc(=O)n4cc(C)sc4n3)cc2)cc(OC)c1OC — lower, -6.16%
- CCOc1ccc(NC(=O)c2ncoc2-c2ccco2)cc1 — higher, 0%
- Cn1nnnc1SCCNCc1ccc(Cl)c(Cl)c1 — lower, -5.71%
- Cn1nnnc1SCCCNCc1ccc(Cl)cc1 — lower, -9.59%
- COc1ccc(C(=O)Nc2nonc2-c2ccc(OC)c(OC)c2)cc1Cl — lower, -29.4%
- Cc1ccc(NC(=O)c2cc3cc(C)ccc3n2C)cc1 — lower, -1.67%
- Cc1ccc(S(=O)(=O)c2nnn3c2nc(N2CCN(c4ccccc4F)CC2)c2cc(Cl)ccc23)cc1C — higher, -0.0789%
- COC(=O)c1cc(NC(=O)c2cnc(SC)nc2-c2ccccc2)cc(C(=O)OC)c1 — higher, -1.13%
- Cc1ccc(Nc2nnc(-c3ccc(C)c(S(=O)(=O)N4CCCCC4)c3)c3ccccc23)cc1 — lower, -1.69%
- Cc1ccc(-c2nnc(Nc3cccc(Br)c3)c3ccccc23)cc1S(=O)(=O)NCC1CCCO1 (stereo not drawn) — higher, -0.426%
- O=C(Nc1ccccc1Cl)N1CCC(CN2CCCCC2)CC1 — lower, -6.23%
- CCc1ccc(CNC(=O)c2cc3c(=O)n(CC)c4ccccc4c3s2)cc1 — lower, -7.38%
- CCn1c(=O)c2cc(C(=O)NCCc3ccc(Cl)cc3)sc2c2ccccc21 — higher, 1.55%
- CCCCOC(=O)CSc1ncnc2sc3c(c12)CCC(C)C3 (stereo not drawn) — higher, -0.119%
- Cc1cc(NC(=O)CC(C)C)cc(-c2nc3ncccc3o2)c1O — higher, 1.54%
- CCc1ccc(NC(=O)c2cc3c(=O)n(Cc4cccnc4)ccc3nc2C)cc1 — lower, -1.59%

In the case of CCOC(=O)C1CCN(C(=O)CSc2c3c(nc4ccc(Cl)cc24)CCCC3)CC1, the Potency is reported as 18.5 µM (active).
With Cc1ccc(NC(=O)c2nc(S(=O)(=O)Cc3cccc(C)c3)ncc2Cl)cc1 the Potency was 5.85 µM (active).
In the case of Cn1nnnc1SCCCNCc1cccc(OCc2ccc(Cl)cc2)c1, the Potency is reported as 18.5 µM (active).
For CCNS(=O)(=O)c1cc(-c2nnc(Nc3cccc(C(F)(F)F)c3)c3ccccc23)ccc1C, the Potency was 18.5 µM (active).
In the case of CCN(CCCNC(=O)c1cc2c(=O)n(CC)c3ccccc3c2s1)Cc1ccccc1, the Potency is reported as 18.5 µM (active).
For O=C(CC(NCc1cccnc1)C(=O)O)Nc1ccc(O)cc1 (stereo not drawn), the Potency was 14.7 µM (active).
